# aSyn 5UTR act = Activators working through SNCA 5'UTR binding (MLPCN). alpha-synuclein 5'UTR reporter, activators screen. activity score, % (tested at 7.5 µM), hits read low. 7.1% of 300,000 active. AID 1814; in the data active = activity score below about -60%
# * hit, by the source's call. Only a sample is shown.
SMILES,aSyn 5UTR act
CCOC(=O)c1cn2ccc(C)cc2n1,-107.3*
COCCCNC(=O)c1ccc(N2CCCC2)c(NS(=O)(=O)c2ccc(C)cc2)c1,-72.5*
O=c1c2ccccc2nnn1CSc1nc2ccccc2[nH]1,-173.2*
Brc1ccc(-c2noc(C3CCCCC3)n2)cc1,-143.0*
O=C(NC(=S)Nc1ccccc1O)c1ccc(Cl)cc1Cl,-106.3*
CCOC(=O)c1ccc(N/C=C2\CCCCC2=O)cc1,-127.1*
c1ccc(Oc2ccc3ccccc3n2)cc1,-129.5*
O=C1CC(/C=C/c2ccccc2)=Nc2ccccc2N1,-252.2*
COc1ccccc1-c1noc(-c2ccco2)n1,-129.0*
COc1ccccc1C(=O)NNC(=O)c1ccc(F)cc1,-92.4*
COc1ccc(-c2ccc(/C=C3/C(=N)N4C=CSC4=NC3=O)o2)c([N+](=O)[O-])c1,-116.4*
COc1ccc(C(=O)N=c2sccn2C)cc1,-114.5*
CSc1ccccc1NC(=S)Nc1cccc(C(F)(F)F)c1,-63.5*
Cc1ccc(NC(=O)C2CCCN(C(=O)c3ccc(Cl)cc3)C2)cc1C (stereo not given),-100.5*
O=C1c2ccccc2C(=O)c2c1ncn2-c1ccccc1,70.3
Clc1nc2ccccc2cc1/C=N/Nc1nc2ccccc2[nH]1,-97.2*
CC(=O)c1c(C)[nH]c(C(=O)Nc2ccccc2Cl)c1C,-62.6*
COc1ccc(NC(=O)Nc2nnc(C(C)(C)C)s2)cc1,-66.9*
Cc1ccc(S(=O)(=O)Nc2ccccc2CNc2ccccn2)cc1,-75.4*
c1ccc(C2=NNC(=NC3CC3)SC2)cc1,58.0
Oc1ccc(/C=N/Nc2ccnc3cc(Cl)ccc23)c(O)c1,-226.6*
COc1ccccc1CNC(=O)CN1C(=O)c2cccc(N)c2C1=O,-64.6*
O=C(C#Cc1ccccc1)NCc1ccccc1F,-69.6*
O=C(O)c1cccc(OCc2ccccc2Cl)c1,-188.5*
CCOC(=O)c1ccc(NC(=O)C2C3CCC(C3)C2C(=O)O)cc1 (stereo not given),-61.6*
SMILES,aSyn 5UTR act
COCCCC1CCN(C(=O)C2CCC(=O)N(CCc3ccccc3)C2)CC1 (stereo not given),-73.5*
CCn1c2ccccc2c2nc3cc(OC)c(OC)cc3nc21,-78.5*
Cc1nn(Cc2c(F)c(F)c(F)c(F)c2F)c(C)c1NC(=O)c1cccc(COc2ccccc2Cl)c1,-96.9*
CC1CCCN(c2nc3ccsc3c(=O)s2)C1 (stereo not given),-148.2*
Cn1c2ccc(CC(=O)O)cc2c2cc(CC(=O)O)ccc21,-64.7*
COc1ccc(C(=O)NC(=S)NC(C)C)cc1Br,-69.9*
CCOC(=O)c1cccc(NC(=O)c2cccs2)c1,-64.9*
COc1ccc2oc(C(=O)Nc3nc4ccccc4[nH]3)c(C)c2c1,-102.5*
O=C(Nc1cc2c(cc1Br)OCCO2)c1ccco1,-100.6*
Cc1ccc(-c2n[nH]c(Cc3ccccc3)n2)cc1,-126.4*
Cc1cc2nc(-c3ccc(SCC(=O)NC(C)C)nc3)[nH]c2cc1C,-134.4*
CCN(CC)CCNC(=O)c1cc2c(=O)n(CC)c3ccccc3c2s1,-124.6*
COc1ccc(C(=O)/C=C/c2ccccc2OC)c(OC(=O)c2ccc([N+](=O)[O-])cc2)c1,-332.2*
O=C(/C=C/c1ccccc1)NC(=S)NNC(=O)c1cnccn1,86.6
CCc1ccc(C(=O)N/N=C/c2cccc3ccccc23)nc1,-125.5*
COc1ccc(/C=C/C(=O)c2cc3c(cc2N)OCO3)cc1,-182.8*
Nc1ccccc1C(=O)/C=C/c1ccc2c(c1)OCO2,-340.3*
CCOC(=O)c1ccc(CSc2nnc(-c3ccncc3)n2N)cc1,-63.2*
O=C(Nc1ccc(N2CCCCC2)cc1)c1ccccn1,113.8
CCOc1ccc(NC(=O)c2cc3ccccc3cc2OC)cc1,-133.3*
COC(=O)c1ccc(NC(=O)NC2CCCCC2)cc1,-116.6*
CSc1nc(O)c(/C=C2\C=Nc3ccccc32)[nH]1,-221.3*
Cc1ccc(/C=N/NC(=O)NC2CCCCC2)o1,-65.5*
O=C(CCN1C(=O)/C(=C/c2ccc(F)cc2)SC1=S)NC1C=CS(=O)(=O)C1 (stereo not given),-72.6*
Cc1ccc(-c2nnc(CSc3nnc(C)s3)o2)cc1,-79.4*
SMILES,aSyn 5UTR act
O=C(Cc1csc(Nc2nc(=S)[nH]c3ccccc23)n1)NCCCN1CCN(c2ccccc2F)CC1,91.5
O=C(CN1C(=O)c2ccccc2S1(=O)=O)c1ccc(OC(F)F)cc1,86.4
Brc1ccc2nc(-c3c[nH]c4ccccc34)cn2c1,-163.9*
O=C(Nc1ccc(F)cc1)c1ccccc1,-83.3*
COc1cc2c(cc1NC(=O)COC(=O)C1CC(=O)N(Cc3ccco3)C1)oc1ccccc12 (stereo not given),-145.4*
c1coc(CN2CN=C(Nc3nc4ccccc4s3)NC2)c1,-80.6*
C#Cc1cccc(NC(=O)CSc2nnc(-c3ccc(C(F)(F)F)cn3)o2)c1,-124.3*
Cn1ncc2cc(NC(=S)NC(=O)c3ccccc3)ccc21,-201.1*
Cc1ccc2c(c1)C(=NC1CCCCC1)c1cc3ccccc3nc1-2,-206.3*
N#Cc1c(N)nc2c(c1N)CC(COc1ccccc1)O2 (stereo not given),-130.3*
Cc1cccc(NC(=O)c2cnn(-c3ccccc3)c2C)c1C,-128.8*
N#C/C(=C(/O)c1cccc(F)c1)c1nc2ccccc2s1,-148.5*
Cc1ccc(C(=O)C[n+]2ccc(Cc3ccccc3)cc2)cc1,60.7
O=C(/C=C/Nc1ccc(F)cc1)c1cccs1,-114.5*
Cc1ccc(CNc2ccc3c(c2)nc(C)n3C)cc1,-64.0*
O=[N+]([O-])c1ccc(-c2nc3ccc([N+](=O)[O-])cc3[nH]2)cc1,-142.6*
O=c1nc(Nc2ccc(OCc3ccccc3)cc2)sc2ncccc12,-96.0*
CCOc1ccc(N(CC(=O)Nc2ccccc2OCC)S(=O)(=O)c2c(C)noc2C)cc1,95.0
O=C(COC(=O)c1ccccc1[N+](=O)[O-])c1ccc(C2CCCCC2)cc1,-75.9*
O=C(NC1CC1)c1ccc2c(Cl)c3c(nc2c1)CCCC3,-86.6*
Cc1nc(NC(=S)Nc2ccccc2)sc1C,-165.6*
COc1cccc(NC(=O)Nc2ccc(C)c(Cl)c2)c1,-156.6*
O=C(CCCc1ccccc1)c1ccc2c(c1)OCCO2,86.2
Cc1[nH]c2ccccc2c1N=Nc1cccc(C(=O)O)c1,-96.0*
COc1ccc(C(=O)/C=C/C(=O)N(CC(=O)NC2CCCCC2)Cc2ccccc2)c(O)c1,66.6
SMILES,aSyn 5UTR act
CCOC(=O)c1cc2ccc3ccccc3c2s1,-169.3*
COc1ccc(Oc2nc(-c3ccccn3)nc3ccccc23)cc1,-110.2*
CCCNC(=O)COCc1cc(-c2ccc3c(c2)OCO3)on1,-65.7*
c1ccc(-n2nnc(-c3cccnc3)n2)cc1,-162.1*
c1ccc(CCNc2nc(-c3ccccn3)cs2)cc1,-157.7*
S=C(NCC1CCCO1)Nc1ccc(Cl)c(Cl)c1 (stereo not given),-85.7*
O=C(CSc1nnc(SCc2ccccc2Cl)s1)N/N=C/c1c[nH]c2ccccc12,-94.2*
Cc1nc(NC(=O)Nc2ccc(Cl)cc2)sc1C,-164.4*
CC(O)CNc1nc2sc3c(c2c(=O)n1CCc1ccccc1)CCCCC3 (stereo not given),-71.6*
Cc1cccc(N=C2NN=C(c3c(C)[nH]c4ccccc34)CS2)c1,-90.3*
CCC(=O)Nc1cccc(NC(=S)NC(=O)c2cccs2)c1,-161.1*
O=C(NCCCn1ccnc1)c1cc(-c2cccs2)on1,-293.7*
Oc1csc(Cc2nc(-c3ccccc3F)cs2)n1,-169.0*
COc1ccc2oc(=N)c(C(=O)Nc3ccc(C)cc3)cc2c1,-101.4*
COc1ccccc1-c1cc(C(=O)N2CCOCC2)no1,-125.0*
CCOc1ccccc1CNC(=O)c1cc2oc3ccccc3c2n1C,50.9

# High-throughput results deposited in PubChem BioAssay by Broad Institute.
